ATXN2 expr inh: reduces ATXN2 reporter expression in HEK-293 cells. HEK-293 ATXN2-luciferase reporter, luminescence, 24 h. 0.72% of 360,000 active. AID 1745845. Potency, µM (doses to about 57 µM), without a hit: at the top dose activity change, negative = inhibition, most hits filed as inhibitors; note: potency is the fitted concentration of half-maximal effect; % is set by controls: 0 for no effect and ±100 for the full control effect; nearly all actives have a fitted effect of over 55% in size
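qHTS (up to 57 uM final) was run with 24 h compound exposure of reporter cells at 37 °C. Each well was multiplexed: SteadyGlo luminescence measured ATXN2-luciferase expression after a fluorogenic Gly-Phe-AFC viability readout (25 uM final).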
S2 tox: cell viability loss in ATXN counter-screen | S2 cells (HEK-293 line with an ATXN2-luciferase reporter) viability, CellTiter-Fluor protease fluorescence, 24 h | 0.49% of 400,000 active | AID 651635 | Potency, µM (top dose mostly 56.7 µM), most hits filed as cytotoxic; note: potency is the fitted concentration of half-maximal effect; nearly all actives have a fitted effect of over 40% in size
IL1B secr inh: inflammasome signaling inhibition, IL-1 beta readout; AID 743279; THP-1 LPS/ATP IL-1B secretion, AlphaLISA, 16 h; stronger effect = lower value; 4.7% of 360,000 active; activity change, % at 57.5 µM; in the data active = activity change below about -50%; inconclusive = mostly about -30% to -49%; note: % is set by controls: 0 for no effect and ±100 for the full control effect
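Secreted IL-1B measured by AlphaLISA bead assay after 16 h compound exposure of THP-1 cells; compounds (final up to 57.5 uM) added 1 h before LPS (250 ng/mL) and ATP (1.25 mM) stimulation; lower signal means less secretion.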
HepG2 tox: kills HepG2 cells in TGF-b inhibitor counter-screen; 0.76% of 410,000 active; AID 588856; Potency, µM (highest dose often 46.1 µM), for inactives: at the highest dose activity change, negative = cytotoxicity, most hits filed as cytotoxic; HepG2 CAGA-GFP viability, ATP luminescence, 18 h; note: potency is the fitted concentration of half-maximal effect
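CellTiter-Glo luminescence gave cytotoxicity after 18 hours at 37 degrees C. The cells were HepG2 CAGA-GFP in 1% FBS DMEM, stimulated with 500 pg/mL TGF-beta after compound addition. %Activity was normalised to no-cell wells (complete cell-killing) and DMSO (no toxicity), and curves were fitted and classified.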
TGFb SMAD3 inh: TGF-b pathway inhibition | HepG2 CAGA-GFP TGF-b/SMAD3 reporter, GFP fluorescence, 18 h; TGF-beta stimulated, 500 pg/mL final | Potency, µM (top dose mostly 46.1 µM), without a hit: at the top dose activity, negative = inhibition, usual class: inhibitors | 1.2% of 410,000 active | AID 588855; note: potency is the fitted concentration of half-maximal effect; % is set by controls: 0 for no effect and ±100 for the full control effect; nearly all actives have a fitted effect of over 65% in size
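TGF-beta reporter screen: HEPG2 CAGA-GFP, 1% FBS, 500 pg/mL TGF-beta final, 18 h; per-cell GFP summed per well; curves fitted and categorized by class.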
* marks the source's active call; other numbers are inactive results; i = inactive; ? = inconclusive; . = no result given. This is a sample that favours compounds with a hit; in the whole collection about 5.7% have one here. Unless noted, calls come from the whole dose curve; as a rule, active = well fitted curve in the direction sought with a large enough effect; inconclusive = small, poorly fitted or top-dose-only effect, or another doubt; inactive = no such curve, though single readings can be large; an effect the other way counts as inactive or inconclusive.

SMILES | ATXN2 expr inh | S2 tox | IL1B secr inh | HepG2 tox | TGFb SMAD3 inh
C=C1C(=O)O[C@@H]2[C@H]1CC[C@H](C)[C@]1(O)CCC(=O)[C@@]21C | -18.3% | ? | -68.7* | 4.3% | ?
CN1CCN(c2nc(-c3ccccc3)nc(-c3ccc(F)cc3)c2C#N)CC1 | -30.5% | i | -61.3* | -1.7% | -7.4%
CCOCc1c(C(=O)Nc2ccccc2N2CCN(C)CC2)oc2ccccc12 | -18.4% | i | -57.5* | -35.6% | -11.2%
O=C(CSc1ccccc1)N1CCc2c([nH]c3ccccc23)C1c1ccc(Cl)cc1 (stereo not drawn) | . | . | . | -73.4% | -5.0%
Cc1ccc(NC(=O)CSc2nnc(-c3ccco3)c(-c3ccco3)n2)cc1 | -11.3% | i | 6.1 | -1.0% | -27.4%
O=[N+]([O-])c1cc(Cl)c(O)c2ncccc12 | 20µM* | ? | 124.3 | -4.6% | ?
CCc1c(C)[nH]n(-c2nc(-c3ccccc3)cs2)c1=O | -8.7% | i | -7.2 | -10.0% | ?
Cn1nc(-c2ccc(F)cc2)nc2c(=O)n(C)c(=O)nc1-2 | . | . | . | 0.891µM* | 0.891µM*
O=C(CCS(=O)(=O)c1ccccc1)Nc1nc2cc3c(cc2s1)OCCO3 | 25.0% | i | ? | -87.0% | 12.6µM*
N#C/C(=C/c1ccc(N2CCCCCC2)o1)c1ccc(F)cc1 | ? | ? | -69.5* | -27.9% | 29.1%
CCCCOC(=O)c1ccc(NC(=O)Cc2coc3c(C)c(C)ccc23)cc1 | -25.7% | i | . | -57.6% | ?
OCC1(Cc2cccc(Cl)c2)CCCN(Cc2ccc(F)c(F)c2)C1 (stereo not drawn) | -20.5% | ? | -55.3* | -0.8% | -18.2%
CN(C)CCCn1c(SCC(=O)N2c3ccccc3Sc3ccccc32)nc2ccccc2c1=O | 28.2µM* | 25.1µM* | -102.0* | 10µM* | -21.3%
Cc1ccc(C)c(NC(=O)Cn2c(SCC(=O)NCc3ccccc3)nc3ccccc32)c1 | -21.6% | i | . | -3.8% | 2.8%
COc1ccc(CNc2nc(-c3ccco3)nn2C(=O)CC(C)C)cc1 | . | . | . | -0.3% | -22.3%
Cc1c(C(=O)N2CCCC2)sc2ncnc(NCCN(C)C)c12 | . | i | . | . | .
COc1cccc(C(C(=O)NC2CCCC2)N2CCN(c3ncccc3C#N)CC2)c1OC (stereo not drawn) | . | . | -11.7 | . | .
COC(=O)c1ccc2c(C(=Nc3ccc(N(C)C(=O)CN4CCN(C)CC4)cc3)c3ccccc3)c(O)[nH]c2c1 | 24.3µM* | . | . | . | .
C=C1C[C@H]2[C@@H]3C=C(C)C4=CC(=O)CC[C@]4(C)[C@H]3CC[C@]2(C)[C@@]1(OC(C)=O)C(C)=O | 1.2% | i | -73.6* | 12.3% | 2.7%
C/C(=N/Nc1nc(-c2ccccc2)cc(-c2ccc(F)cc2)n1)c1cccc(N)c1 | -15.7% | i | -61.0* | -47.9% | ?
N#CSCC(=O)O | 10.4% | i | . | . | .
Oc1ccc(-c2cc(-c3ccc(O)cc3)nc(-c3ccccc3)n2)cc1 | -22.9% | i | -98.3* | -56.7% | ?
COc1ccc(NC2=NC(=S)N(c3ccccc3C)C23CCCCC3)cc1 | -10.7% | i | -15.1 | 3.6% | 13.3%
O=C1/C(=N\S(=O)(=O)c2cccs2)C([n+]2ccccc2)=C([O-])c2ccccc21 | . | 11.2µM* | -62.7* | -111.5% | 2µM*
Cc1cc(OC(C)C(=O)N(Cc2ccc(N(C)C)cc2)Cc2ccco2)ccc1Cl (stereo not drawn) | . | . | . | -28.0% | .
SMILES | ATXN2 expr inh | S2 tox | IL1B secr inh | HepG2 tox | TGFb SMAD3 inh
Cn1c(=S)c2[nH]c(SCc3cccnc3)nc2n(C)c1=O | 2.4% | i | 42.7 | -4.9% | ?
Oc1c(C(Nc2ccccn2)c2ccccn2)ccc2cccnc12 (stereo not drawn) | 5.01µM* | ? | 92.9 | -16.0% | -19.1%
Oc1c(CN2CCc3ccccc3C2)cc(Cl)c2cccnc12 | 5.62µM* | 3.98µM* | 30.6 | -56.5% | 5.62µM*
O=C1CCSC2(C(=O)N(Cc3ccc(F)cc3)c3ccccc32)N1c1ccc(Cl)cc1 (stereo not drawn) | . | . | . | -58.0% | ?
CC(C)(C)OC(=O)C(Cl)(C(=O)OC(C)(C)C)c1ccc2nnnn2n1 | -22.9% | i | -79.3* | -17.3% | -0.8%
COc1ccc(OC)c(NC(=O)c2nc(S(=O)(=O)Cc3ccc(F)cc3)ncc2Cl)c1 | . | . | . | 8.91µM* | 6.31µM*
CCCC[C@H]1CCCO[C@@](C(=O)NCc2cc(C)n(C)n2)(C(F)(F)F)C1 | . | . | . | -16.0% | ?
COc1ccc(N2CCN(C(=O)c3ccccc3Br)CC2)c([N+](=O)[O-])c1 | -24.0% | i | -61.2* | -18.7% | -10.1%
NC(=O)CSc1cn(Cc2ccccc2)c2ccccc12 | -12.1% | i | -64.6* | 2.3% | -6.1%
CCN(CC)C(=O)c1cccc(-c2csc(C(C)(O)c3cccc(F)c3)n2)c1 (stereo not drawn) | 28.2µM* | ? | -22.8 | -19.0% | ?
Cc1cc(O)c(C(C)C)cc1NC(=S)Nc1cc(C(C)C)c(O)cc1C | ? | ? | -55.0* | 4.0% | 10µM*
CCCCC1CCC(C(=O)N2CC(=O)Nc3ccc(C)cc3C2c2ccc(F)cc2)CC1 (stereo not drawn) | -0.5% | ? | . | -23.4% | 0.0%
CN1CCN(S(=O)(=O)c2cnccc2N2CCN(c3cccc(Cl)c3)CC2)CC1 | 5.7% | i | -50.5* | -0.5% | -4.5%
Cn1c(CN2CCCC2)nc2cc(NS(=O)(=O)c3ccccc3)ccc21 | 1.7% | i | 2.5 | -9.4% | 1.5%
CC(C)Cc1ccc(CN2CCCC(NC(=O)c3cccc(-n4cnnc4)c3)C2)cc1 (stereo not drawn) | -23.3% | i | -50.6* | -34.9% | 0.4%
Cc1ccc(O)c(-c2[nH]ncc2C(=O)c2ccc(Br)cc2)c1 | -3.3% | i | -8.1 | -44.5% | ?
COc1ccc(N2CCN(C(=O)C3CCN(S(=O)(=O)c4cnc[nH]4)CC3)CC2)cc1 | -5.4% | i | . | -9.2% | -8.2%
COc1ccc2nc(C)cc(NCCN3CCOCC3)c2c1 | -6.5% | i | ? | -1.7% | 3.4%
